Reference: PubChem BioAssay
A number with no mark means an inactive call. Active and inactive are the calls of the source. Unless noted, no stated cut-off is given here; in the data, active means inhibition above about 30%; inactive means the rest.

Columns and labels:
[1] = biological target: Nuclear receptor coactivator 3 (Homo sapiens) (UniProt Q9Y6Q9); assay: SRC3 coactivator transcriptional activity inhibitors, confirmation, cell-based, luminescence, quadruplicate (AID 588792;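 active means mean inhibition over 43.08%, the solvent-only control mean plus 3 SD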;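 further: 0% = DMSO treated cells and 100% = gossypol at 36 µM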); settings: HEK293 GAL4-SRC3 luciferase reporter, at 3.6 µM, active compounds read high
Sequence of Nuclear receptor coactivator 3 (Homo sapiens) (Q9Y6Q9 whole entry, looked up, the tested form may be a part): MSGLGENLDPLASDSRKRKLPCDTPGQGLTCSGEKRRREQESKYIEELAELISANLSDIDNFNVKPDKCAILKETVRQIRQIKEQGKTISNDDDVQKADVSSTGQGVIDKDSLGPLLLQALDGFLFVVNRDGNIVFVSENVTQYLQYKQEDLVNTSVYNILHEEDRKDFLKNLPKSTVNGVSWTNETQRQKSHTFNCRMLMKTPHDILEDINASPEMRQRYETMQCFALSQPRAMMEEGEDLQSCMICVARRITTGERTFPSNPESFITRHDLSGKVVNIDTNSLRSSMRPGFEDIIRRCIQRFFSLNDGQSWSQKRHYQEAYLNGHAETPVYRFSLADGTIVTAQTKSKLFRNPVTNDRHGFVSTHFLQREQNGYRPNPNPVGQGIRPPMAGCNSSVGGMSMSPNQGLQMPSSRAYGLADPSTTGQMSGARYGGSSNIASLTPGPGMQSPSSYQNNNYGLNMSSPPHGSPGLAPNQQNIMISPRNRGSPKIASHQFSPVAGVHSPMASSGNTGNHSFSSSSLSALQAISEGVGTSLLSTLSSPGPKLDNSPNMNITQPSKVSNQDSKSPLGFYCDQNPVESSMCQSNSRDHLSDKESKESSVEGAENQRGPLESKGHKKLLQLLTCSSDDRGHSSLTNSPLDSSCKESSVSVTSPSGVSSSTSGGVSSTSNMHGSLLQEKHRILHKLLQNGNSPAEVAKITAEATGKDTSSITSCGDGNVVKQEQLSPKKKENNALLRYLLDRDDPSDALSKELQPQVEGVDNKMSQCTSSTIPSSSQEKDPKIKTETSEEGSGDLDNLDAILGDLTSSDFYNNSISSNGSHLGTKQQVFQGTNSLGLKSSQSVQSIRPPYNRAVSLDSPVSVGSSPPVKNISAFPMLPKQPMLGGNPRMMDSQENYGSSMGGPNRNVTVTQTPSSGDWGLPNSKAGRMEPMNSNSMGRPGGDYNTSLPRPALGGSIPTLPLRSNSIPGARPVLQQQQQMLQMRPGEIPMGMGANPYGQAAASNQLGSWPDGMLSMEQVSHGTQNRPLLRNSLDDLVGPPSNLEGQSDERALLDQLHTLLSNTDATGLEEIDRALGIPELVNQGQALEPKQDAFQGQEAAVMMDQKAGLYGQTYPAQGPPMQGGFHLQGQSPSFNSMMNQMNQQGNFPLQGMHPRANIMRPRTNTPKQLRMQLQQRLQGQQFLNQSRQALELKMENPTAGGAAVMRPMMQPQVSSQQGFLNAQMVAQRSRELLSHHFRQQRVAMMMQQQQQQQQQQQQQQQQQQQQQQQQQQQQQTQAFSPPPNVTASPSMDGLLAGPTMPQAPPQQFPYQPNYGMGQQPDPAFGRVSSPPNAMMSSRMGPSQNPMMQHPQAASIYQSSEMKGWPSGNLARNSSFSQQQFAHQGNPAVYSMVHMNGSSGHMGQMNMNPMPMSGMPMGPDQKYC

[2] = system: transactivating tegument protein VP16 (Human herpesvirus 1), Gal4-VP16 luciferase reporter; assay: VP16 transactivation inhibitors, counter-screen for SRC3 inhibitor project, cell-based, luminescence, high throughput (AID 588794); settings: mammalian cells, VP16-driven luciferase reporter luminescence; at 3.6 µM; active compounds read high
[3] = biological target: Nuclear receptor coactivator 1 (Homo sapiens) (UniProt Q15788); assay: SRC1 coactivator transcriptional activity inhibitors, confirmation, cell-based, luminescence, quadruplicate (AID 588820;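 active means mean inhibition above 46.68%, the untreated control wells mean plus 3 SD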;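 further: 0% = DMSO wells and 100% = gossypol 36 µM treated wells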); settings: HEK293 GAL4-SRC1 luciferase reporter, at 3.6 µM, active compounds read high
Sequence of Nuclear receptor coactivator 1 (Homo sapiens) (Q15788 whole entry, looked up, the tested form may be a part): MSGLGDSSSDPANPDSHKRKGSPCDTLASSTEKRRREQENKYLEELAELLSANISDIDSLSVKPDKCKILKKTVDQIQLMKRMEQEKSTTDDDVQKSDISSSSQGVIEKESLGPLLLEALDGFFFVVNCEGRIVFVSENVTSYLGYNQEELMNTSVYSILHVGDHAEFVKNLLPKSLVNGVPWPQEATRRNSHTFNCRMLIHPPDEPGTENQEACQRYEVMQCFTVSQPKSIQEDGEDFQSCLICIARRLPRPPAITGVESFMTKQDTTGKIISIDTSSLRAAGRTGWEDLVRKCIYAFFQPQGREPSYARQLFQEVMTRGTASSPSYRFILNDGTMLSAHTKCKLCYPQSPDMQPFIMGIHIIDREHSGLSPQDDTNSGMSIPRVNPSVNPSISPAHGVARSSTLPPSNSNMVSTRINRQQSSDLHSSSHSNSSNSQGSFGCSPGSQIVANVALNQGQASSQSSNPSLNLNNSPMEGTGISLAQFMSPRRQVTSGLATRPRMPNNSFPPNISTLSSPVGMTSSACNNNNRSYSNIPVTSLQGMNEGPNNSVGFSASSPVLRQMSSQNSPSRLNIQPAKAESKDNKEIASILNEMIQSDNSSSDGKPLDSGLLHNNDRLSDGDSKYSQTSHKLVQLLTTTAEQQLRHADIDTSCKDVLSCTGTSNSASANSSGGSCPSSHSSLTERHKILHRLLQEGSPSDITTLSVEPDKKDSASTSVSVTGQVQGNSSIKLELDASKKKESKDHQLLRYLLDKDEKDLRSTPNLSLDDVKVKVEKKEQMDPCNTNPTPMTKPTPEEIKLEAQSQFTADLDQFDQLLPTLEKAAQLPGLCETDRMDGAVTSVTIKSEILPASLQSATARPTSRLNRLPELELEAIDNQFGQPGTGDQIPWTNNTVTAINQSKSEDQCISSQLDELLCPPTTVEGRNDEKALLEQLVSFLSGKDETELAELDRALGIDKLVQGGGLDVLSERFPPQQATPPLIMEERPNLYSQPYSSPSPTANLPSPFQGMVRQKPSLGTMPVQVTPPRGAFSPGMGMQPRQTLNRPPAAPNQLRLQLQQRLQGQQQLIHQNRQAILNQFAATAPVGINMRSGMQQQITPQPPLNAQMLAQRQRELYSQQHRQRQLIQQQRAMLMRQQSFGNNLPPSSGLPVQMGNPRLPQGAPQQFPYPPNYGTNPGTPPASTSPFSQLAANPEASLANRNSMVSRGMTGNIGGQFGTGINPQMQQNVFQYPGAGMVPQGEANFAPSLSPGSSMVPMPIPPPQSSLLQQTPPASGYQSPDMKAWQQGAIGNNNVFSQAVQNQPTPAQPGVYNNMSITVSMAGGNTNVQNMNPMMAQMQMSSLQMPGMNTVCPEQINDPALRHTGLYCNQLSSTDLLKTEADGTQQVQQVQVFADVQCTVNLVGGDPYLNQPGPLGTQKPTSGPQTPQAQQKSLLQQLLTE

[4] = VP16 transactivation inhibitors, counter-screen for SRC1 inhibitor project, cell-based, luminescence, high throughput (AID 588824; in the data active means inhibition above about 25%); settings: cell-based VP16 transactivation luciferase luminescence; at 3.6 µM; active compounds read high

Row | Compound | inhibition [1] | inhibition [2] | inhibition [3] | inhibition [4]
1 | COc1ccc(-n2c(-c3ccc(Br)cc3)c[n+]3c2CCCCC3)cc1 | -0.37% | 16.2% |  | 
2 | COc1ccc(CNC(=O)COC(=O)c2cc(-c3ccc(Cl)s3)nc3ccccc23)cc1 | -14.9% | -13.6% |  | 
3 | O=C(Nc1nc(-c2ccccn2)cs1)c1ccc(F)c(S(=O)(=O)N2CCOCC2)c1 | 28% | 33.5% (active) |  | 
4 | COc1ccc(N2CCN(c3nc(NCCc4ccc(OC)c(OC)c4)nc(OC)n3)CC2)cc1 | 6.14% | 1.14% |  | 
5 | O=C(Nc1sc2c(c1C(=O)O)CCCC2)c1ccc(F)cc1 | 0.98% | 27.5% |  | 
6 | O=C(O)c1ccc(Cl)c(S(=O)(=O)NCc2cccnc2)c1 | 0.83% | -9.62% |  | 
7 | COc1ccc2nc(C)cc(Nc3ccc(N4CCN(C)CC4)cc3)c2c1 | 71.8% (active) | 35.3% (active) |  | 
8 | O=c1c2ccccc2cnn1CCOc1ccccc1 | -15.3% | -21.5% |  | 
9 | Cc1ccc(-n2c(-c3ccccc3)c[n+]3c2CCC3)cc1 | 14.4% | 30.6% (active) |  | 
10 | CCOC(=O)c1c(NC(=O)COc2cccc3c2CCN(C)C3=O)sc2c1CCC2 | -1.43% | 10.2% |  | 
11 | O=C(CCc1ccncc1)NC1CCCc2c1cnn2-c1ccc(F)cc1F (stereo unspecified) | 0.71% | 18.6% |  | 
12 | CN1CCN(S(=O)(=O)c2ccc(Sc3nnnn3-c3ccccc3)c([N+](=O)[O-])c2)CC1 | 24.5% | 2.52% |  | 
13 | CC(=O)c1c(C)n(-c2ccc(Br)cc2)c2ccc(O)cc12 | 53.3% (active) | 30.8% (active) |  | 
14 | CC(C)[C@@H]1CC[C@@H](C)C[C@H]1OC(=O)C[n+]1cc(-c2ccc(Cl)cc2)n2c1CCCCC2 | 10.3% | 20.6% |  | 
15 | CCN(CC)S(=O)(=O)c1cccc(NC(=O)C2SC(=Nc3ccc(C)cc3C)C(C(=O)NC(C)COC)=C2N)c1 (stereo unspecified) | 6.35% | 5.31% |  | 
16 | Nc1cccc2c1C(=O)N(C(=O)c1cccc(S(=O)(=O)N3CCCCCC3)c1)C2=O | 1.95% | -5.22% |  | 
17 | O=C(NC(=S)Nc1ccc(N2CCN(C(=O)c3ccccc3)CC2)cc1)c1cccs1 | 25.8% | 23.8% | 16% | 14.3%
18 | Cc1cc(C(=O)NNc2ccc(F)cc2)no1 | 9% | 7.33% | -4.64% | 8.26%
19 | COc1ccc(-n2ncc3c(N4CCCCC4)ncnc32)cc1 | 51.2% (active) | 41.7% (active) | -11.5% | 23.9%

Row | Compound | inhibition [1] | inhibition [2] | inhibition [3] | inhibition [4]
20 | CCN(CC)c1ncnc2ccc(Br)cc12 | 48.3% (active) | 31.9% (active) | 45.9% | 36% (active)
21 | CC(O)CC(C(=O)NNc1ccccc1)C(=O)NNc1ccccc1 (stereo unspecified) | 10.1% | 16% | -6.15% | 13.1%
22 | O=C(Nc1ccc(S(=O)(=O)N2CCCCC2)cc1)c1ccc(CN2CCOCC2)cc1 | 15.9% | 46% (active) | -6% | 47.1% (active)
23 | O=c1[nH]c(=O)n([C@H]2C[C@H](O)[C@@H](CO)O2)cc1F | 60.6% (active) | 31% (active) | 46% | 35.4% (active)
24 | COc1ccc(-c2cnc(N)nc2-c2ccc(OC)cc2O)cc1 | 22.5% | 13.7% | 29.7% | 18.4%
25 | Cc1ccc2nc(NNC(=O)c3ccc(S(=O)(=O)N4CCc5ccccc5C4)cc3)sc2c1 | 41.8% | 46.4% (active) | 45% | 50% (active)
26 | COc1ccc(OC)c(/C=C/c2ccnc3ccccc23)c1 | 19.1% | 54.2% (active) | 34.5% | 53.7% (active)
27 | COc1cccc(CNc2ncnc3ccc(-c4c(C)noc4C)cc23)c1 | 36.6% | 1.06% | 19.3% | -7.49%
28 | COc1ccc(-n2nc(C(=O)NCC(=O)NCC3COc4ccccc4O3)c3ccccc3c2=O)cc1OC (stereo unspecified) | -4.76% | -7.63% |  | 
29 | O=C(NN=C(c1ccccc1)c1ccccn1)c1ccccc1 | 44.2% (active) | 42.1% (active) | 36.7% | 43.1% (active)
30 | CC(=O)N(C(C)=O)c1ncc2c([nH]c3ccccc32)c1C#N | 47.9% (active) | 30.6% (active) | 48.5% (active) | 26.8% (active)
31 | CN(Cc1c(C(=O)N/N=C/c2cccc(F)c2)nnn1-c1nonc1N)C1CCCCC1 | -12.4% | 3.59% | 6.95% | -3.15%
32 | CN(C)S(=O)(=O)c1ccc(-c2csc(N/N=C/c3ccco3)n2)cc1 | -2.21% | 16.7% | -22.3% | 20.1%
33 | CC(=O)c1cccc(NC(=O)Nc2cccnc2)c1 | 64.6% (active) | 36.1% (active) | 58% (active) | 33.6% (active)
34 | CC(C)(C)CNC(=O)[C@]1(C)CCC[C@@]2(C)C3CC[C@@]4(C)C[C@]3(CCC21)CC4=O (stereo partly specified) | 9.18% | 17.9% |  | 
35 | CCCS(=O)(=O)Nc1ccc(Nc2c3ccccc3nc3ccccc23)c(OC)c1 | 64.2% (active) | 17.1% | 56.8% (active) | 2.6%
36 | CC(=NNc1nc2ccccc2o1)c1cc2ccccc2cn1 | 88.8% (active) | 86.4% (active) | 80.6% (active) | 86.3% (active)
37 | COc1ccc(-c2ncncc2-c2ccccc2)c(O)c1 | 27% | 17.1% | 35% | 14.7%
38 | Cc1cccc(C)c1-c1ccc(CN2C(CC(C)C)C(=O)N(Cc3cn(CC4CCCCC4)nn3)CCS2(=O)=O)cc1 (stereo unspecified) | 21.1% | 21.2% | 24.4% | 22.6%
